Experimental data taken from PubChem BioAssay (NCATS).
Records with an inconclusive call do not appear. A number with no mark means an inactive call. Calls come from the whole dose curve; as a rule, active = well fitted inhibition curve with a large enough effect; inconclusive = small, poorly fitted or top-dose-only effect; inactive = flat fitted curve, though single readings scatter.

Assay: Drug repurposing screens with cells derived from glioblastoma tumor samples (AID 1345199); note: nearly all actives have a fitted effect of over 40% in size
Conditions: GBM patient neurospheres viability, ATP luminescence, 48 h; at 20 µM (top of the series); tumour line C
Summary of the method: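 Four patient lines of CD133+ GBM neurospheres were screened at several concentrations; hits were retested in those lines plus three slower-growing GBM lines, using 48-hour treatment and ATP-based viability.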
% is set by controls: 0 for no effect and ±100 for the full control effect.

SMILES | activity, negative = cell killing [%]
CCN(CC)CCNC(=O)c1cc(S(C)(=O)=O)ccc1OC | -10.9
CCc1c(C)[nH]c2c1C(=O)C(CN1CCOCC1)CC2 (configuration not stated) | -3.97
CNCCCN1c2ccccc2CCc2ccccc21 | 14.5
CC[N+](C)(C)c1cccc(O)c1 | -0.675

Same assay, conditions: GBM patient neurospheres viability, ATP luminescence, 48 h; at 21.2 µM (top of the series); tumour line B

SMILES | activity, negative = cell killing [%]
CCN(CC)CCNC(=O)c1cc(S(C)(=O)=O)ccc1OC | -7.73
CCc1c(C)[nH]c2c1C(=O)C(CN1CCOCC1)CC2 (configuration not stated) | -15.8
CC[N+](C)(C)c1cccc(O)c1 | -16.9

Same assay, conditions: GBM patient neurospheres viability, ATP luminescence, 48 h; at 21.2 µM (top of the series); tumour line D

SMILES | activity, negative = cell killing [%]
CCN(CC)CCNC(=O)c1cc(S(C)(=O)=O)ccc1OC | -4.2
CCc1c(C)[nH]c2c1C(=O)C(CN1CCOCC1)CC2 (configuration not stated) | 1.91
CC[N+](C)(C)c1cccc(O)c1 | -14.7

Same assay, conditions: GBM patient neurospheres viability, ATP luminescence, 48 h; at 45.9 µM (top of the series); tumour line B

SMILES | activity, negative = cell killing [%]
CC(C)NNC(=O)c1ccncc1 | -11.9
c1cnc(N2CCN(Cc3ccc4c(c3)OCO4)CC2)nc1 | -3.93
NC1=NCC2c3ccccc3Cc3ccccc3N12 (configuration not stated) | -23.2
CCCCCN(CCCCC)C(=O)C(CCC(=O)O)NC(=O)c1ccc(Cl)c(Cl)c1 (configuration not stated) | -4.86
CN1C(=O)CC[C@H]1c1cccnc1 | -1.32
C[C@]12CC[C@@H]3c4ccc(O)cc4C[C@@H](CCCCCCCCCS(=O)CCCC(F)(F)C(F)(F)F)[C@H]3[C@@H]1CC[C@@H]2O (some centres not stated) | 11.9
CCCN1C[C@H](CSC)C[C@@H]2c3cccc4[nH]cc(c34)C[C@H]21 | -27.2
CC1=NS(=O)(=O)c2cc(Cl)ccc2N1 | -1.9
O=C(O)CN(CCN(CC(=O)O)CC(=O)O)CCN(CC(=O)O)CC(=O)O | -4.92
C[C@H](CS)C(=O)N1CCC[C@H]1C(=O)O | 1.21
Cc1ccc(/C(=C\CN2CCCC2)c2ccccn2)cc1 | -22.4
Cc1ccc(Cl)c(Nc2ccccc2C(=O)O)c1Cl | -5.7
CN1C[C@H](C(=O)N[C@]2(C)O[C@@]3(O)[C@@H]4CCCN4C(=O)[C@H](Cc4ccccc4)N3C2=O)C[C@@H]2c3cccc4[nH]cc(c34)C[C@H]21 | -29.3
CCCN(CCC)C(=O)C(CCC(=O)O)NC(=O)c1ccccc1 (configuration not stated) | 1.78
Cc1cc(C)c(/C=C2\C(=O)Nc3ccccc32)[nH]1 | -6.6
COC(=O)[C@H]1[C@H]2C[C@@H]3c4[nH]c5cc(OC)ccc5c4CCN3C[C@H]2C[C@@H](OC(=O)c2cc(OC)c(OC)c(OC)c2)[C@@H]1OC | -27.8
CCOC(=O)c1cnc2c(cnn2CC)c1NN=C(C)C | -11.6
CN(C)CC[C@@H](c1ccc(Br)cc1)c1ccccn1 | -11
CC(N=C(NC#N)Nc1ccncc1)C(C)(C)C (configuration not stated) | -17.7

Same assay, conditions: GBM patient neurospheres viability, ATP luminescence, 48 h; at 45.9 µM (top of the series); tumour line D

SMILES | activity, negative = cell killing [%]
CC(C)NNC(=O)c1ccncc1 | -16.2
c1cnc(N2CCN(Cc3ccc4c(c3)OCO4)CC2)nc1 | -6.17
CCCCCN(CCCCC)C(=O)C(CCC(=O)O)NC(=O)c1ccc(Cl)c(Cl)c1 (configuration not stated) | -12.8
CN1C(=O)CC[C@H]1c1cccnc1 | -18.5
C[C@]12CC[C@@H]3c4ccc(O)cc4C[C@@H](CCCCCCCCCS(=O)CCCC(F)(F)C(F)(F)F)[C@H]3[C@@H]1CC[C@@H]2O (some centres not stated) | -8.98
CC1=NS(=O)(=O)c2cc(Cl)ccc2N1 | 2.33
O=C(O)CN(CCN(CC(=O)O)CC(=O)O)CCN(CC(=O)O)CC(=O)O | -0.113
C[C@H](CS)C(=O)N1CCC[C@H]1C(=O)O | -0.196
Cc1ccc(/C(=C\CN2CCCC2)c2ccccn2)cc1 | -28.9
Cc1ccc(Cl)c(Nc2ccccc2C(=O)O)c1Cl | -0.35
CCCN(CCC)C(=O)C(CCC(=O)O)NC(=O)c1ccccc1 (configuration not stated) | -1.59
CCOC(=O)c1cnc2c(cnn2CC)c1NN=C(C)C | -28.3
CC(N=C(NC#N)Nc1ccncc1)C(C)(C)C (configuration not stated) | -6.7

Same assay, conditions: GBM patient neurospheres viability, ATP luminescence, 48 h; at 46 µM (top of the series); tumour line A

SMILES | activity, negative = cell killing [%]
CN1C(=O)CC[C@H]1c1cccnc1 | -11.4
CC1=NS(=O)(=O)c2cc(Cl)ccc2N1 | -21.7
C[C@H](CS)C(=O)N1CCC[C@H]1C(=O)O | -14.4
Cc1ccc(Cl)c(Nc2ccccc2C(=O)O)c1Cl | -28.2
CCCN(CCC)C(=O)C(CCC(=O)O)NC(=O)c1ccccc1 (configuration not stated) | -28.4

Same assay, conditions: GBM patient neurospheres viability, ATP luminescence, 48 h; at 46.1 µM (top of the series); tumour line C

SMILES | activity, negative = cell killing [%]
CC(C)NNC(=O)c1ccncc1 | -23.6
c1cnc(N2CCN(Cc3ccc4c(c3)OCO4)CC2)nc1 | -21.6
CCCCCN(CCCCC)C(=O)C(CCC(=O)O)NC(=O)c1ccc(Cl)c(Cl)c1 (configuration not stated) | -26.2
CN1C(=O)CC[C@H]1c1cccnc1 | -34.2
C[C@]12CC[C@@H]3c4ccc(O)cc4C[C@@H](CCCCCCCCCS(=O)CCCC(F)(F)C(F)(F)F)[C@H]3[C@@H]1CC[C@@H]2O (some centres not stated) | 16.6
CCCN1C[C@H](CSC)C[C@@H]2c3cccc4[nH]cc(c34)C[C@H]21 | 15.8
CC1=NS(=O)(=O)c2cc(Cl)ccc2N1 | 8.3
O=C(O)CN(CCN(CC(=O)O)CC(=O)O)CCN(CC(=O)O)CC(=O)O | -9.95
C[C@H](CS)C(=O)N1CCC[C@H]1C(=O)O | -15.5
Cc1ccc(/C(=C\CN2CCCC2)c2ccccn2)cc1 | 0.541
NC(N)=N/N=C/c1c(Cl)cccc1Cl | 0.325
Cc1ccc(Cl)c(Nc2ccccc2C(=O)O)c1Cl | -24.9
CN1C[C@H](C(=O)N[C@]2(C)O[C@@]3(O)[C@@H]4CCCN4C(=O)[C@H](Cc4ccccc4)N3C2=O)C[C@@H]2c3cccc4[nH]cc(c34)C[C@H]21 | 4.11
CCCN(CCC)C(=O)C(CCC(=O)O)NC(=O)c1ccccc1 (configuration not stated) | -13.4
CCOC(=O)c1cnc2c(cnn2CC)c1NN=C(C)C | -18.1
NC(N)=NC(=O)Cc1c(Cl)cccc1Cl | -19.8
COc1ccc([C@@H]2Sc3ccccc3N(CCN(C)C)C(=O)[C@@H]2OC(C)=O)cc1 | -13.9
CC(C)(C)c1ccc(C(=O)CCCN2CCC(OC(c3ccccc3)c3ccccc3)CC2)cc1 | -18.9
CN(C)CC[C@@H](c1ccc(Br)cc1)c1ccccn1 | 2.86
CC(N=C(NC#N)Nc1ccncc1)C(C)(C)C (configuration not stated) | -1.36
